PubChem BioAssay
Activity calls are given as the source filed them.

How the values were obtained:
[1] = E. coli DRC41 culture turbidity changes, primary screen, E. coli filamentation inducer project, strain DRC41, OD650, 48 h (AID 1152);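 also: E. coli MC1000 strain DRC41 lacking acrAB efflux pump and sulA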; conditions: E. coli DRC41 (acrAB sulA), higher = more signal, called active from +8 up or from −8 down
[2] = small-molecule binders of probe aLefty1, primary screen, biochemical, small-molecule microarray, 635/667 nm fluorescence (AID 1153); conditions: higher = more signal;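 also: score merges spot fluorescence with signal-to-noise ratio from the scanned slide images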
[3] = PSAC antagonists in infected red cells, primary screen, cell-based, P. falciparum Indochina, OD700, 1 h (AID 1154); conditions: P. falciparum Indochina infected RBC osmotic lysis, higher = more signal, called active from +8 up or from −8 down
[4] = PSAC antagonists in infected red cells, primary screen, cell-based, P. falciparum Indochina, OD700, 2 h (AID 1155);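 also: lysis reports solute entry through the parasite surface anion channel PSAC; channel blockers reduce lysis of infected cells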; conditions: P. falciparum Indochina infected erythrocytes, osmotic lysis OD700; higher = more signal, called active from +8 up or from −8 down
[5] = osmotic lysis modulators in infected erythrocytes, primary screen, PSAC antagonist project, cell-based, P. falciparum Indochina, OD700, 3 h (AID 1156); conditions: higher = more signal, called active from +8 up or from −8 down
[6] = PSAC antagonists in infected red cells, primary screen, cell-based, P. falciparum Indochina, OD700, 18 h (AID 1157); conditions: P. falciparum Indochina infected erythrocytes, osmotic lysis OD700, 18 h; higher = more signal, called active from +8 up or from −8 down
[7] = modulators of S6 phosphorylation in cells, primary screen, cell-based, A549, cytoblot, luminescence, serum-stimulated (AID 1158); conditions: A549 phospho-S6 cytoblot, 5 h, higher = more signal;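 also: serum-stimulated A549 lung adenocarcinoma cells; signal is phosphorylated S6 detected by cytoblot immunostaining with HRP secondary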
[8] = target: NADPH oxidase 2 (Homo sapiens) (UniProt P04839); test: NOX2-dependent H2O2 signal modulators, primary screen, NOX inhibitor project, cell-based, HEK293-NOX2, PMA-stimulated, Amplex Red fluorescence (AID 1159); conditions: 45 min, higher = more signal, called active from +8 up or from −8 down; also: test concentration not given here
[9] = target: NADPH oxidase 4 (Homo sapiens) (UniProt Q9NPH5); test: NOX4-dependent H2O2 signal modulators, primary screen, NOX inhibitor project, cell-based, HEK293-NOX4, tetracycline-induced, Amplex Red fluorescence (AID 1160); conditions: 45 min, higher = more signal, called active from +8 up or from −8 down
[10] = target: NADPH oxidase 5 (Homo sapiens) (UniProt Q96PH1); test: NOX5-dependent H2O2 signal modulators, primary screen, NOX inhibitor project, cell-based, HEK293-NOX5, Amplex Red fluorescence (AID 1161); conditions: HEK293-NOX5, ionomycin, 45 min, higher = more signal
NADPH oxidase 5 (Homo sapiens), sequence (Q96PH1 whole entry, looked up): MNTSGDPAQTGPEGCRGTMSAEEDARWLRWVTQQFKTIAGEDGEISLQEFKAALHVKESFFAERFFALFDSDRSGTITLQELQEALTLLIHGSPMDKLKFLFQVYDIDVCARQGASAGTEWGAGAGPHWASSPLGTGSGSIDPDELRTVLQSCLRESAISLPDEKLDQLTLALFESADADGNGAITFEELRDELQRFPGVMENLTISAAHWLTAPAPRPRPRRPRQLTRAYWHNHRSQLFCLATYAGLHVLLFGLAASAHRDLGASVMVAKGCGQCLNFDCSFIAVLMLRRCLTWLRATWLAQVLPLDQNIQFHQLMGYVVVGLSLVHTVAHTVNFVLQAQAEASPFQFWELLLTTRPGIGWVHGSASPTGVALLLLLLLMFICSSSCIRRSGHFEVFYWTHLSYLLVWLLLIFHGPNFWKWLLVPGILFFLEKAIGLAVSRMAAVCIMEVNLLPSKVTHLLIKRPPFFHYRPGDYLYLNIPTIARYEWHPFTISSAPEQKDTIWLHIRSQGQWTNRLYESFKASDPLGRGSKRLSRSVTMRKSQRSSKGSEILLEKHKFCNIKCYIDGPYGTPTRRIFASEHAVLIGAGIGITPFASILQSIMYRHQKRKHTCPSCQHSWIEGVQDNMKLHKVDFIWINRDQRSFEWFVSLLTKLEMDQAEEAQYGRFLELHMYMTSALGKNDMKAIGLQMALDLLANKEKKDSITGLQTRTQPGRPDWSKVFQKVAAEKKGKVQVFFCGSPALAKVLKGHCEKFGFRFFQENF

NADPH oxidase 4 (Homo sapiens), sequence (Q9NPH5 whole entry, looked up): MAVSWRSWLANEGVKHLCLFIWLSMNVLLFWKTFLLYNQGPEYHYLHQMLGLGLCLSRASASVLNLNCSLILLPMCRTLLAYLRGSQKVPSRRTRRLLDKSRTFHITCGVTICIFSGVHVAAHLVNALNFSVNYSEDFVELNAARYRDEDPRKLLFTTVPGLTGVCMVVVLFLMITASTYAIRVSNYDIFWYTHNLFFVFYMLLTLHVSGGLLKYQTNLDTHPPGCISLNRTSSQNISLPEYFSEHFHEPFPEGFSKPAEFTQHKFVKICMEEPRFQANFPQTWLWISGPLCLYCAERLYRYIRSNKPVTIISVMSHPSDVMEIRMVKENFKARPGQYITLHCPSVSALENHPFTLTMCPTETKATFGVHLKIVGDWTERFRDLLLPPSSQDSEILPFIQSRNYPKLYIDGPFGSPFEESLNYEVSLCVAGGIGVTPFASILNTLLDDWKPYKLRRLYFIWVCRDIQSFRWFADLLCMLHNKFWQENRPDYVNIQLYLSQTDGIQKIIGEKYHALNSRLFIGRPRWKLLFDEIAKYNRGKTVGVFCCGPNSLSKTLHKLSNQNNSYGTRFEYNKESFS
NADPH oxidase 2 (Homo sapiens), sequence (P04839 whole entry, looked up): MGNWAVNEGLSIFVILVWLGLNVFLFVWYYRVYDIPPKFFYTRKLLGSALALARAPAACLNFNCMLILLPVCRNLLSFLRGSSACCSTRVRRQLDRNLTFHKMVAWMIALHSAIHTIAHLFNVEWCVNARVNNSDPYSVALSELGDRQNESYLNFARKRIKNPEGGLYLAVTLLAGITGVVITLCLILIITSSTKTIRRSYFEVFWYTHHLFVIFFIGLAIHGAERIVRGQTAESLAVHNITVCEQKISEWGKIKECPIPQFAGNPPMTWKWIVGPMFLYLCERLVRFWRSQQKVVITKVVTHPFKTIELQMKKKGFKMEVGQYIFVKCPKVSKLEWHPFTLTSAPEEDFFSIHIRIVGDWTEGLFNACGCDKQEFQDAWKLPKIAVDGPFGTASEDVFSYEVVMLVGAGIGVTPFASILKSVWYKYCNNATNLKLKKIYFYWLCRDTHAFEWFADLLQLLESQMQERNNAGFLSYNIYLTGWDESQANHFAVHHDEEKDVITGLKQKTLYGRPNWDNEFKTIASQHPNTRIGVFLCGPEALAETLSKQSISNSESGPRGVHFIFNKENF

SMILES	z-score [1]	composite z-score [2]	z-score [3]	z-score [4]	z-score [5]	z-score [6]	z-score [7]	z-score [8]	z-score [9]	z-score [10]
CCOC(=O)C1=CC[C@@H](c2ccccc2)N(S(=O)(=O)c2ccc(C)cc2)[C@H]1c1cccc(OC)c1	-0.999 (inactive)	0.535	0.792 (inactive)	0.779 (inactive)	-0.422 (inactive)	0.385 (inactive)	-0.245	0.537 (inactive)	0.489 (inactive)	0.732
C=C(CCCC)C(=O)CC[C@H](OC(=O)c1ccccc1-c1ccccc1C(=O)O)c1ccccc1OCCO	0.509 (inactive)	-0.0984	8.58 (active)	1.56 (inactive)	1.82 (inactive)	0.944 (inactive)	-0.27	3.25 (inactive)	0.0107 (inactive)	-1.15
COc1ccc(NC(=O)O[C@H]2[C@@H]3OC(=O)[C@H](Cc4cccc(Br)c4)C/C=C/C[C@@H](Cc4cccc(Br)c4)C(=O)O[C@H]3[C@@H](OC)O[C@@H]2CO)cc1	0.446 (inactive)	0.358	0.469 (inactive)	-0.173 (inactive)	-0.284 (inactive)	0.434 (inactive)	0.353	-1.73 (inactive)	-1.21 (inactive)	-1.64
Cc1ccc([C@H]2C(C(=O)O)=C[C@@H](C(C)(C)C)N2S(=O)(=O)c2ccc(C)cc2)cc1	-1.18 (inactive)	0.141	0.212 (inactive)	0.934 (inactive)	-0.627 (inactive)	0.585 (inactive)	-0.213	0.96 (inactive)	-2.84 (inactive)	-0.357
O=C1N[C@@H](Cc2ccccc2)C(=O)N2[C@@H]1C[C@@H](C(=O)O)[C@H]2c1ccc(O)cc1	1.13 (inactive)	0.47	6.71 (inactive)	1.04 (inactive)	-2.73 (inactive)	0.595 (inactive)	-0.0505	-6.08 (inactive)	-4.88 (inactive)	-2.63
C=CCN1C(=O)[C@]2(O[C@H](CCO)[C@@H]([Si](C)(C)c3ccc(OC)cc3)[C@@H]2C)c2cc(NC(=O)c3ccc(OC)cc3)ccc21	-1.25 (inactive)	0.0494	7.31 (inactive)	2.69 (inactive)	-0.357 (inactive)	1.3 (inactive)	-0.309	-3.97 (inactive)	-0.48 (inactive)	1.38
COCCCNC(=O)[C@@H]1c2ccccc2C(=O)N(C2Cc3ccccc3C2)[C@H]1c1ccc(CO)cc1	0.748 (inactive)	-0.0603	3.1 (inactive)	1.18 (inactive)	0.65 (inactive)	0.476 (inactive)	-0.256	-0.193 (inactive)	0.444 (inactive)	-0.0459
CCOC(=O)C=Cc1cc(F)ccc1O	-1.38 (inactive)	0.0355	16.6 (active)	-0.347 (inactive)	0.782 (inactive)	-1.23 (inactive)	0.684	-4.77 (inactive)	-3.25 (inactive)	-4.14
O=C1O[C@H](c2ccccc2)[C@H](c2ccccc2)N2[C@H]1[C@@H](C(=O)Nc1nc3ccccc3s1)[C@]1(C(=O)Nc3ccc(C#CC4=CCCCC4)cc31)[C@H]2c1ccc(O)cc1	2.68 (inactive)	0.122	-0.559 (inactive)	-0.0042 (inactive)	-0.715 (inactive)	0.193 (inactive)	1.26	0.878 (inactive)	0.214 (inactive)	0.191
COc1ccc(C(=O)Nc2cccc(CN3C(=O)[C@]4(O[C@H](CCn5cc([C@H](O)c6ccccc6)nn5)[C@@H]([Si](C)(C)c5ccc(OC)cc5)[C@@H]4C)c4ccccc43)c2)cc1	0.959 (inactive)	0.051	1.23 (inactive)	0.0918 (inactive)	1.82 (inactive)	-0.209 (inactive)	0.871	-0.498 (inactive)	0.245 (inactive)	-0.305
CCOC(=O)C[C@H]1[C@H](OC(=O)c2ccc(-c3ccccc3)cc2)[C@@H](NC(=O)Cc2ccc(OC)cc2)c2cc(OCCCO)ccc2N1C(=O)Cc1ccc(OC)cc1	1.07 (inactive)	-0.0348	4.29 (inactive)	0.4 (inactive)	0.222 (inactive)	0.211 (inactive)	0.911	0.818 (inactive)	-0.868 (inactive)	1.52
CN1C(=O)C2C(C1=O)C1C=C(CCCO)C2C(C2CC2)N1Cc1cc2c(cc1Br)OCO2 (stereo not given)	-0.541 (inactive)	0.0041	3.48 (inactive)	0.68 (inactive)	0.3 (inactive)	0.307 (inactive)	-0.188	-0.84 (inactive)	-0.389 (inactive)	-0.349
Cc1ccccc1C(O)C1C=CC2C(=O)NC(=O)C2N1Nc1ccc(Cl)cc1Cl (stereo not given)	-1.87 (inactive)	0.219	1.81 (inactive)	1.35 (inactive)	-1.11 (inactive)	0.975 (inactive)	-0.649	-0.254 (inactive)	-4.79 (inactive)	-2.02
COC(=O)[C@@]1(Cc2ccc(OC)cc2)[C@H]2c3cc(C(=O)N4CCCC4)n(Cc4cc(C)n(C)n4)c3C[C@H]2CN1C(=O)c1ccccc1	-0.703 (inactive)	0.947	1.46 (inactive)	0.279 (inactive)	0.63 (inactive)	0.494 (inactive)	-0.458	0.755 (inactive)	-0.134 (inactive)	-2.8
COCCOC(=O)N1C(=O)[C@@]2(c3cc(C#Cc4ccc(OC)cc4)ccc31)[C@H](C(=O)NC[C@H](O)c1ccccc1)[C@H]1C(=O)O[C@H](c3ccccc3)[C@H](c3ccccc3)N1[C@@H]2c1ccc(OCCO)cc1	1.34 (inactive)	0.179	5.02 (inactive)	1.45 (inactive)	-0.191 (inactive)	0.312 (inactive)	2	-0.756 (inactive)	-2.17 (inactive)	-2.61
C=CCC(OC(C)=O)[C@@H]1[C@@H](N(Cc2ccc(-c3cccc(C(F)(F)F)c3)o2)C(=O)Cc2ccc(OC)cc2)c2cc(OCCCO)ccc2N1C(=O)Cc1ccc2ccccc2c1 (stereo not given in full)	-0.597 (inactive)	0.0026	0.572 (inactive)	0.214 (inactive)	1.83 (inactive)	0.165 (inactive)	0.258	-1.6 (inactive)	-1.4 (inactive)	-1.11
COc1ccc([Si](C)(C)[C@@H]2[C@@H](CC(=O)N3Cc4ccccc4C[C@H]3CO)O[C@]3(C(=O)N(Cc4ccc(N5CCC5=O)cc4)c4ccccc43)[C@H]2C)cc1	0.238 (inactive)	0.0253	5.02 (inactive)	1.31 (inactive)	0.538 (inactive)	1.14 (inactive)	0.0933	0.669 (inactive)	0.841 (inactive)	2.36
COc1ccc([Si](C)(C)[C@@H]2[C@@H](CCn3cc([C@H](O)c4ccccc4)nn3)O[C@]3(C(=O)N(c4ccccc4)c4ccccc43)[C@H]2C)cc1	0.424 (inactive)	-0.348	3.15 (inactive)	-1.51 (inactive)	3.03 (inactive)	-1.63 (inactive)	0.751	-0.0239 (inactive)	0.276 (inactive)	0.506
COc1cccc(/C=C(\C#N)C(=O)Nc2c(C)n(C)n(-c3ccccc3)c2=O)c1	1.42 (inactive)	-0.168	2.13 (inactive)	-0.901 (inactive)	0.381 (inactive)	-0.924 (inactive)	1.06	-0.355 (inactive)	0.139 (inactive)	0.595
Cc1ccc(S[C@]2(C(=O)NC(C)C)CC(=O)N(Cc3ccccc3Cl)[C@@H]2c2ccc(CO)cc2)cc1	-1.03 (inactive)	0.0509	3.11 (inactive)	0.0285 (inactive)	1.5 (inactive)	0.253 (inactive)	-0.026	-0.984 (inactive)	-1.19 (inactive)	-0.486
C=CCN1C(=O)[C@]2(O[C@H](CCO)[C@@H]([Si](C)(C)c3ccc(OC)cc3)[C@@H]2C)c2cc(N3C(=O)COc4ccccc43)ccc21	0.512 (inactive)	0.142	6.04 (inactive)	2.56 (inactive)	-0.398 (inactive)	0.742 (inactive)	2.03	0.617 (inactive)	0.0613 (inactive)	-1.94
[N-]=[N+]=NCc1ccccc1[C@@H]1OC(c2ccc(OCCCO)cc2)=N[C@]1(Cc1ccccc1N=[N+]=[N-])C(=O)NCCN1CCOCC1	-0.04 (inactive)	0.254	16.5 (active)	2.41 (inactive)	1.46 (inactive)	1.45 (inactive)	-0.417	-2.49 (inactive)	-0.406 (inactive)	-1
CCCNC(=O)[C@@]1(C)c2ccccc2C(=O)N(Cc2ccccc2)[C@H]1c1ccc(CO)cc1	1.3 (inactive)	0.594	3.35 (inactive)	0.505 (inactive)	0.231 (inactive)	0.157 (inactive)	0.0612	-0.703 (inactive)	-0.0486 (inactive)	0.885
C=CCOC(=O)[C@H]1[C@@H]2C(=O)O[C@@H](c3ccccc3)[C@@H](c3ccccc3)N2[C@@H](c2ccc(OCCOC(=O)[C@H]3C[C@H]4C(=O)N[C@@H](CCCCNC(C)=O)C(=O)N4[C@H]3c3cccc(OCCO)c3)cc2)[C@]12C(=O)Nc1ccc(I)cc12	0.831 (inactive)	-0.625	1.81 (inactive)	-0.285 (inactive)	1.31 (inactive)	-1.61 (inactive)	0.112	-0.224 (inactive)	0.68 (inactive)	-0.174
Cc1ccc(F)cc1S(=O)(=O)N[C@@H]1CCN(Cc2cccc3[nH]ccc23)C1	-1.41 (inactive)	-0.007	1.27 (inactive)	0.137 (inactive)	0.0401 (inactive)	0.451 (inactive)	-0.453	0.116 (inactive)	-0.746 (inactive)	-0.541
